From PubChem BioAssay (NCI) come the findings set out here.

This is part of a sample that, as a whole, favours compounds with a hit. Of some 83,000 tested, about 20% had one in any assay.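 48-hour exposure, single concentration, 96-well plates; percent growth endpoint where 0 means no net growth. Active: below 10.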 Active and inactive are the calls of the source.

This assay has as its system MDA-MB-231 breast. Kind of assay: NCI-60 one-dose screen, 48 h (100 = growth as untreated, 0 = no growth, -100 = all killed). The note with it: 10 µM unless noted.
Take `CCOC(=O)c1ccc(N(CCC(=O)O)C(C)=O)cc1`: the growth was 110% (inactive).

Regarding `Nc1c(C(=O)Nc2cccc(Cl)c2)sc2ncc(Br)cc12`, the growth was 73.5% (inactive).

Consider `CSC(=S)N/N=C(\C)c1ccccn1`, for which the growth was 33.9% (inactive).

As to `CC(=O)O[C@H]1[C@H](CC#CC#CC[C@@H]2C[C@]3(C)[C@H]4CC=C5[C@H]6[C@@H](C)[C@H](C)CC[C@]6(C(=O)NCCCCCCCCN)CC[C@@]5(C)[C@]4(C)CC[C@H]3C(C)(C)[C@H]2OC(C)=O)C[C@]2(C)[C@H]3CC=C4[C@H]5[C@@H](C)[C@H](C)CC[C@]5(C(=O)NCCCCCCCCN)CC[C@@]4(C)[C@]3(C)CC[C@H]2C1(C)C`, the growth was 103% (inactive).

As for `CC(C)COC(=O)NC(C)(C)C`, the growth was 119% (inactive).

On to `CCC(=O)NC(O)C(Cl)(Cl)C(C)Cl` (stereo not drawn), for which the growth was 99.8% (inactive).

`C#CCNC(=S)N/N=C(\C)c1ccccn1`: the growth is 39.5% (inactive).

As for `COc1ccc(-c2nnc(SCC(=O)Nc3ccc(C(=O)/C=C/c4ccc(Cl)cc4)cc3)n2-c2ccccc2)cc1`, the growth is 79.6% (inactive).

Consider `CC1CCN(Cc2ccc(NC(=O)c3cc4ccc5cccnc5c4[nH]3)cc2)CC1`, for which the growth was 23.2% (inactive).

As for `CC(C)N1CCN(c2ccncc2S(=O)(=O)N2CCN(C)CC2)CC1`, the growth was 101% (inactive).

`O=C(/C=C/c1ccccc1)n1c(-c2ccccc2)nc2ccccc21`: the growth was 117% (inactive).

As to `COC1CC(N)C2OC(c3ccccc3)OCC2O1` (stereo not drawn), the growth is 98.3% (inactive).

With `COc1cccc(NC(=O)[C@H](C(C)C)n2c(=O)[nH]c3ccccc3c2=O)c1`, the growth was 107% (inactive).
